Laboratory results as given in PubChem BioAssay (NCI).
The panel holds about 83,000 compounds, 20% with a hit somewhere; the sample as a whole holds those more often.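 Plates (96-well) were seeded with cells, treated with compound at one concentration, and incubated for 48 hours before percent growth was determined.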 The source made the active and inactive calls. The calls were made as follows: active = growth percent below 10; inactive = the rest.

How the values were obtained:
Assay in all cases: NCI-60 one-dose screen, 48 h (100 = growth as untreated, 0 = no growth, -100 = all killed)
Conditions in all cases: 10 µM unless noted
[1] = system: EKVX NSCLC
[2] = system: SN12C renal
[3] = system: UO-31 renal
[4] = system: TK-10 renal
[5] = system: ACHN renal
[6] = system: CAKI-1 renal
[7] = system: A498 renal
[8] = system: CCRF-CEM leukemia
[9] = system: MOLT-4 leukemia

Measured: growth

O=c1oc2ccc(Cl)cc2c(=O)n1-c1ccc(F)cc1F
active: [2] 4.19% | [3] -1.33% | [5] 4.18% | [6] -14% | [7] -35.4% | [9] 9.73%
inactive: [1] 36.2% | [4] 21% | [8] 13.7%

C#CCn1cc(C=C2C(=O)N(C)C(=O)N(C)C2=O)c2cc(Cl)ccc21
inactive: [1] 98.1% | [2] 101% | [3] 80.1% | [4] 106% | [5] 99.4% | [6] 91.7% | [7] 70% | [8] 105% | [9] 105%

C#CCn1cc(C=C2C(=O)NC(=O)NC2=O)c2cc(Cl)ccc21
active: [7] -53.3%
inactive: [1] 90.9% | [2] 81.3% | [3] 67.5% | [4] 118% | [5] 97.4% | [6] 72% | [8] 82.2% | [9] 77.9%

O=C(COc1cc(O)c2c(=O)cc(-c3ccccc3)oc2c1)Nc1ccccc1
inactive: [1] 103% | [2] 89.9% | [3] 80.2% | [4] 103% | [5] 57.9% | [6] 77.9% | [7] 98.8% | [8] 94.4% | [9] 91.1%

O=C(Nc1ccc(I)cc1F)c1cc(Cl)ccc1O
active: [1] 7.55% | [2] 2.43% | [3] 9.04% | [5] 6.15% | [6] -12% | [7] -64.4% | [8] 7.89% | [9] -30.5%
inactive: [4] 10.5%

O=c1oc2ccc(Br)cc2c(=O)n1-c1ccc(Cl)cc1F
active: [1] 9.06% | [2] 1.42% | [3] 7.61% | [4] 7.09% | [5] 2.66% | [6] -18.1% | [7] -69.8% | [8] 6.89% | [9] -8.39%

CN1CCN(Cc2ccc(NC(=O)c3cncc(C#Cc4nc(N)nc5[nH]ncc45)c3)cc2C(F)(F)F)CC1
inactive: [1] 109% | [2] 89.7% | [3] 122% | [4] 126% | [5] 99.8% | [6] 66.5% | [7] 102%
active: [8] 5.35% | [9] 8.02%

O=c1oc2ccc(I)cc2c(=O)n1-c1ccc(Br)cc1F
active: [1] 7.21% | [2] 0.636% | [3] 5.6% | [4] 0.987% | [5] 1.01% | [6] -17.8% | [7] -62.2% | [8] 8.26% | [9] 3.69%

O=c1oc2ccc(F)cc2c(=O)n1-c1ccc(Cl)cc1F
inactive: [8] 12.7%
active: [1] 9.11% | [2] 1.59% | [3] 1.41% | [4] 5.92% | [5] 1.55% | [6] -21.5% | [7] -51% | [9] -5.46%

Cc1nc2ccccc2c(/C=C/c2ccc(F)cc2)c1C(N)=O
inactive: [1] 94.8% | [2] 102% | [3] 80.9% | [4] 134% | [5] 100% | [6] 87.2% | [7] 89.2% | [8] 93.6% | [9] 111%

NCCNc1nc2ccc(F)cc2c2c(=O)c3cc(F)ccc3sc12
inactive: [1] 75.9% | [2] 46.3% | [3] 35.6% | [4] 59.1% | [5] 31.6% | [6] 22.5% | [7] 41.2% | [8] 20.7%
active: [9] 5.51%

COc1ccc(OC)c(/C=C/C(=O)c2c(C)nc3ccccc3c2/C=C/c2ccccc2)c1
inactive: [1] 79.4% | [2] 58.1% | [3] 60.3% | [4] 112% | [5] 74.6% | [6] 54.4% | [7] 83.2% | [9] 10.2%
active: [8] 9.58%

O=C(Nc1ccc(I)cc1F)c1cc(Br)ccc1O
active: [1] 6.95% | [2] 3.31% | [3] 8.84% | [4] 1.98% | [5] 4.42% | [6] -18.9% | [7] -62.1% | [8] 7.25% | [9] -12.2%

O=C(Nc1ccc(I)cc1F)c1cc(F)ccc1O
active: [1] 5.82% | [2] 0.104% | [3] 6.41% | [4] -0.353% | [5] 2.56% | [6] -24.8% | [7] -58.9% | [8] 6.38% | [9] -16.4%

COc1c(B(O)O)cccc1-c1nc2ccc3n[nH]c(F)c3c2c2c1CCCC2
active: [6] 0.82%
inactive: [1] 93% | [2] 62.6% | [3] 41.5% | [4] 35.7% | [5] 65.9% | [7] 65.7% | [8] 38.8% | [9] 37.8%

O=C(Nc1ccc(F)cc1F)c1cc(I)ccc1O
active: [2] 8.12% | [3] 2.51% | [6] -17.5% | [7] -33.2% | [9] 7.29%
inactive: [1] 55.8% | [4] 23.1% | [5] 11% | [8] 14.1%

Nc1n[nH]c2ccc([C@@H]3Nc4ccc5[nH]ncc5c4[C@H]4[C@H]5CCC(C5)[C@H]43)cc12
inactive: [1] 40.2% | [2] 24.6% | [3] 46.3% | [4] 60.8% | [5] 27.7% | [6] 16.4% | [8] 17% | [9] 18%
active: [7] -20.5%

O=c1oc2ccc(-c3ccc(F)cc3F)cc2c(=O)n1-c1cccc(C(F)(F)F)c1
inactive: [1] 13.5% | [4] 11.6% | [8] 10.4%
active: [2] 4.72% | [3] 1.41% | [5] 6.31% | [6] -12.6% | [7] -42.6% | [9] 1.99%

CN1CCN(Cc2ccc(C(=O)Nc3cncc(C#Cc4cnc(N)c5ccccc45)c3)cc2C(F)(F)F)CC1
active: [1] -8.85% | [2] -81.7% | [3] -90.7% | [4] -70.1% | [5] -76.1% | [6] -91.4% | [7] -62.9% | [8] 0.702% | [9] -30%

COc1ccc(C2Nc3nc(OC)n(C)c(=O)c3N=C3c4ccccc4C(=O)C32)cc1 (stereo not given)
inactive: [1] 81.9% | [2] 86.6% | [3] 94.2% | [4] 124% | [5] 85.3% | [6] 54.4% | [7] 105% | [8] 87.9% | [9] 77.3%

O=c1oc2ccc(Cl)cc2c(=O)n1-c1ccc(Cl)cc1F
active: [1] 9.78% | [2] 2.13% | [3] 6.59% | [4] 6.66% | [5] 4.37% | [6] -16.8% | [7] -71.7% | [8] 5.21% | [9] -25.1%

O=c1oc2ccc(Cl)cc2c(=O)n1-c1cc(C(F)(F)F)cc(C(F)(F)F)c1
active: [1] 5.27% | [2] 1.28% | [3] 6.17% | [4] 0.337% | [5] 3.99% | [6] -24.7% | [7] -68.8% | [8] 5.13% | [9] -16.9%

CC1=C(C(=O)OCC2CCN(C(=O)OC(C)(C)C)CC2)[C@H](c2cccc(C#N)c2)C2=C(CC(C)(C)CC2=O)N1
inactive: [1] 62.6% | [2] 52.9% | [3] 57.8% | [4] 69.7% | [5] 35.4% | [6] 52.4% | [7] 68.3% | [8] 40.5% | [9] 25.3%

O=c1oc2ccc(Br)cc2c(=O)n1-c1ccc(I)cc1F
active: [2] -1.37% | [3] 7.32% | [4] 7.64% | [5] 3.46% | [6] -8.71% | [7] -70.2% | [8] 7.41% | [9] -26.3%
inactive: [1] 12.5%

O=c1oc2ccc(I)cc2c(=O)n1-c1ccc(I)cc1F
inactive: [4] 11.3%
active: [1] 9.77% | [2] 4.52% | [3] 8.63% | [5] 4.07% | [6] -20.2% | [7] -73.3% | [8] 6.91% | [9] -35.6%

O=C(Nc1ccc(Cl)cc1F)c1cc(I)ccc1O
inactive: [1] 77% | [2] 29.5% | [3] 34% | [4] 15.8% | [5] 34.3% | [6] 22.8% | [8] 29.9% | [9] 31.7%
active: [7] -28.2%

O=C(CCc1nnc2sc(Cc3ccccc3Cl)nn12)c1nc2ncccc2[nH]1
inactive: [1] 94.6% | [2] 87.3% | [3] 63.5% | [4] 128% | [5] 94.9% | [6] 74.4% | [7] 87.5% | [8] 103% | [9] 86.2%

O=C(Nc1ccc(Br)cc1F)c1cc(F)ccc1O
active: [1] 7.73% | [2] 3.29% | [3] 6.93% | [4] 3.6% | [5] 1.78% | [6] -16.7% | [7] -68.8% | [8] 7.49% | [9] 0.344%

Cc1nc2ccccc2c(/C=C/c2ccccc2)c1C(=O)/C=C/c1ccc(Cl)cc1
inactive: [1] 39.9% | [2] 19.7% | [3] 11.1% | [4] 21.9% | [5] 14.3% | [6] 12.6% | [7] 36.7%
active: [8] 3.51% | [9] 5.62%

O=c1oc2ccc(-c3ccc(F)cc3F)cc2c(=O)n1-c1ccc(Cl)c(C(F)(F)F)c1
inactive: [1] 55.4% | [2] 11.2% | [3] 75.6% | [4] 15.8% | [5] 18.2% | [8] 13.2%
active: [6] -8.76% | [7] -43.5% | [9] 6.67%
